Here are results for 15 compounds from PubChem BioAssay.

Active and inactive are the calls of the source. Unless noted, no rule for the calls is given here.

Assay [1] deals with Wnt5a (protein binding on small-molecule microarray). Nature of the assay: small molecules binding Wnt5a protein – biophysical, small-molecule microarray, 635/667 nm fluorescence, primary screen (AID 1142).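 Also: fluorescence read at 667 nm with signal to noise per printed feature.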 Conditions: 635 nm fluorescence, higher = more signal.
A short description of assay [2]: ATP-based viability of Huh7 replicon cells – cell-based, CellTiter-Glo luminescence, basal, 48 h, cytotoxicity control for HCV replication inhibitor project, primary screen (AID 1143).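 Also: Huh7 hepatoma cells carrying a hepatitis C replication reporter with no stimulus; test concentration not given here.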 Conditions: higher = more signal, called active from +8 up or from −8 down. On the technique in general: In antiviral work, replicon cells carry a viral genome segment that copies itself.

Assay [3] can be described thus: Pseudomonas biofilm growth suppression – PAO1 strain, BacTiter-Glo luminescence, LB-PBS, primary screen (AID 1144). To be noted: P. aeruginosa PAO1 biofilm, 12 h, higher = more signal.
Assay [4] can be described thus: basal CRE-LacZ reporter activity in PC12 – cell-based, unstimulated, primary screen (AID 1145). To be noted: no forskolin, luminescence, 4.5 h, higher = more signal, called active from +8 up or from −8 down.
Assay [5] can be described thus: forskolin-driven CRE-LacZ activity in PC12 – cell-based, CRE-LacZ reporter, forskolin-stimulated, primary screen (AID 1146).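 Also: PC12 cells with 6xCRE LacZ reporter stimulated by forskolin 10 µM; beta-galactosidase reporter signal reflecting CREB driven transcription.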 To be noted: luminescence, 4.5 h, higher = more signal, called active from +8 up or from −8 down.
Assay [6] has as its target Streptavidin (Streptomyces avidinii) (UniProt P22629). As to the kind of experiment: compounds binding control protein streptavidin – biophysical, small-molecule microarray, 635/667 nm fluorescence, artefact control for SMM compound annotation, primary screen (AID 1147).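 Also: signal reflects streptavidin binding to arrayed compounds as a control protein.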 To be noted: higher = more signal.
Assay [7] is described as follows: probe aInhba binding on compound microarray – biochemical, small-molecule microarray, 635/667 nm fluorescence, primary screen (AID 1148).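 Also: score merges 667nm spot fluorescence with signal-to-noise for antibody binding to printed compounds.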 Conditions: higher = more signal.
Assay [8] has as its target Torsin-1A (Homo sapiens) (UniProt O14656). As to the kind of experiment: TOR1A wild-type binding on microarray – cell lysate, small-molecule microarray, lysate, 635/667 nm, primary screen (AID 1149). To be noted: COS7 hTOR1A-WT lysate, 635 nm fluorescence, higher = more signal.
Assay [9] shares this target. Nature of the assay: torsin A mutant lysate binding on microarrays – cell lysate, small-molecule microarray, COS7 lysate, 635/667 nm fluorescence, primary screen (AID 1150).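 Also: score pools 667 nm emission and signal to noise measuring lysate protein binding.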 Conditions: COS7 hTOR1A mutant lysate, 635 nm fluorescence, higher = more signal.
Assay [10] deals with Sonic hedgehog protein (Shh). As to the kind of experiment: Sonic hedgehog microarray binding compounds – biochemical, small-molecule microarray, 635/667 nm fluorescence, primary screen (AID 1151).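 Also: Shh protein binding to compounds spotted on small-molecule microarray slides; score combines spot fluorescence intensity with signal-to-noise across triplicate slides.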 Conditions: 635 nm fluorescence, higher = more signal.

Chain of Streptavidin (Streptomyces avidinii) (P22629 whole entry, looked up): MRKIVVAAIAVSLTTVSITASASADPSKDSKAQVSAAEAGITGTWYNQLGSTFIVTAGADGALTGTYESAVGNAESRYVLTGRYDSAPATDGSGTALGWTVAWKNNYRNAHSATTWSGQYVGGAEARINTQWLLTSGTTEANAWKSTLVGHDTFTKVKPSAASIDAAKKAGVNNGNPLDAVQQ
Chain of Torsin-1A (Homo sapiens) (O14656 whole entry, looked up): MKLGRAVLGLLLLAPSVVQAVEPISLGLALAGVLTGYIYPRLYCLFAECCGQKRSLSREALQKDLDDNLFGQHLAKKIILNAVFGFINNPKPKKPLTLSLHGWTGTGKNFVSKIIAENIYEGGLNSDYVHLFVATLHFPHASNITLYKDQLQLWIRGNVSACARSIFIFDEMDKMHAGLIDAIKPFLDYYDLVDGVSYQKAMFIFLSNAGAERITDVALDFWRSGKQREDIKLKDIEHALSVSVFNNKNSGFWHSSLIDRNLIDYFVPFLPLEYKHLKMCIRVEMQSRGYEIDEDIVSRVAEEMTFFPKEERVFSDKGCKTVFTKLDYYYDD

With `C=CCNC(=O)[C@H]1[C@@H]2C(=O)O[C@@H](c3ccccc3)[C@@H](c3ccccc3)N2[C@@H](c2ccc(OCCO)cc2)[C@]12C(=O)Nc1ccc(C#CCC(C(=O)OC)C(=O)OC)cc12`, the composite z-score was found to be 0.256 in assay [1]; 1.17 in assay [6]; 0.0816 in [7]; 0.332 in assay [8]; 0.862 in assay [9]; 0.984 in [10]. Besides, the z-score was -1.19 (inactive) in assay [2], 0.626 (inactive) in [3], -0.728 (inactive) in assay [4] and 0.323 (inactive) in [5].

In the case of `Cc1ccc(S(=O)(=O)N2C[C@@H](C(=O)O)[C@H](Sc3ccccc3)C[C@H]2c2ccccc2)cc1`, the composite z-score was 0.731 in assay [1]; 1.26 in assay [6]; 0.0403 in assay [7]; 0.301 in [8]; 0.714 in assay [9]; -0.156 in [10]. The z-score is -0.763 (inactive) in assay [2], -0.103 (inactive) in assay [3], -0.667 (inactive) in assay [4] and -0.356 (inactive) in assay [5].

For `COc1ccc(NC(=O)O[C@H]2[C@H](OC(=O)c3cc4ccccc4[nH]3)[C@@H](OC(=O)c3cc4ccccc4[nH]3)[C@@H](OC)O[C@@H]2CO)cc1`, the composite z-score was 0.147 in [1]; -0.342 in [6]; -0.0044 in assay [7]; -0.0863 in assay [8]; 0.291 in assay [9]; 0.593 in assay [10]. In addition, the z-score in assay [2] is -4.18 (inactive); in assay [3] it was -1.65 (inactive); in assay [4] it was 1.84 (inactive); in assay [5], -1.1 (inactive).

Take `CCOC(=O)[C@H]1C/C=C/C[C@H](C(=O)OCC)C(=O)O[C@H]2[C@@H](OC)O[C@H](CO)[C@@H](OC(=O)c3ccc(Br)cc3)[C@@H]2OC1=O`: the composite z-score was 0.168 in [1]; -0.0923 in [6]; 0.0464 in [7]; 0.441 in assay [8]; -0.15 in [9]; 0.473 in assay [10]. Besides, the z-score in [2] is -3.02 (inactive); in assay [3], -0.79 (inactive); in assay [4], 0.342 (inactive); in [5], -0.0314 (inactive).

For `CC(C)(C)OC(=O)CC[C@]1(C(N)=O)N=C(c2ccc(OCCCO)cc2)O[C@H]1c1ccccc1`, the composite z-score in assay [1] was 0.836; in assay [6], 0.679; in assay [7], 0.4; in assay [8], -0.037; in [9], 0.941; in [10], -0.332. Also, the z-score is -0.408 (inactive) in assay [2], 0.304 (inactive) in [3], -0.585 (inactive) in assay [4] and -0.121 (inactive) in assay [5].

`C#CCOc1ccc(C[C@@H](C(=O)OC)N(CC#C)[C@@H](/C=C/C2CC2)[C@H](O)Cc2ccccc2)cc1`: the composite z-score was -0.589 in assay [1]; -0.57 in [6]; -0.183 in [7]; -1.18 in assay [8]; -0.489 in assay [9]; -0.34 in [10]. Also, the z-score in [2] is -2.59 (inactive); in assay [3] it was 0.803 (inactive); in assay [4], 14.9 (active); in assay [5] it was 1 (inactive).

Take `COC(=O)C(CC#Cc1ccc2c(c1)[C@]1(C(=O)N2)[C@H](c2ccc(O)cc2)N2[C@H](c3ccccc3)[C@H](c3ccccc3)OC(=O)[C@H]2[C@@H]1C(=O)N1CCN(c2ncccn2)CC1)C(=O)OC`: the composite z-score in assay [1] amounted to 0.131; in [6], 0.709; in assay [7], 0.313; in [8], 0.131; in assay [9] it was 0.338; in [10], 0.618. Also, the z-score in [2] is -2.25 (inactive); in assay [3] it was -1.08 (inactive); in [4], -0.644 (inactive); in assay [5], -0.0048 (inactive).

In the case of `C=C(/C(=C/C[C@H](OC(C)=O)c1ccc(OCCO)cc1)c1cc(C(=O)OC)ccc1OC)C(C)C`, the composite z-score stood at 0.269 in [1]; 1.17 in assay [6]; 0.0589 in assay [7]; 0.287 in assay [8]; 1.98 in assay [9]; 1.41 in assay [10]. The z-score was -2.4 (inactive) in assay [2], -0.357 (inactive) in assay [3], 20.7 (active) in assay [4] and -0.509 (inactive) in [5].

For the compound `CCCCN1CC=CC23O[C@@H]4/C=C\CCCOC(=O)C4[C@H]2C(=O)N(CCCCCO)[C@@H]3C1=O` (stereo not given in full), the composite z-score in assay [1] is 0.0311; in [6] it was -1.43; in assay [7], -0.211; in assay [8] it was -0.0808; in [9] it was 0.777; in assay [10] it was -0.695. Besides, the z-score in assay [2] is -0.103 (inactive); in assay [3] it was 0.0433 (inactive); in assay [4] it was 0.333 (inactive); in assay [5] it was -0.391 (inactive).

Regarding `CC1CC/C=C\[C@H]2OC34C=CCN(Cn5nnc6ccccc65)C(=O)[C@H]3N(CCCCCO)C(=O)[C@@H]4C2C(=O)O1` (stereo not given in full), the composite z-score is -0.613 in assay [1]; -1.76 in assay [6]; -0.176 in assay [7]; -2.12 in [8]; -1.12 in assay [9]; -0.124 in assay [10]. In addition, the z-score in [2] is -1.2 (inactive); in assay [3], -0.989 (inactive); in assay [4] it was 0.0524 (inactive); in assay [5], -0.567 (inactive).

`C[N+](C)(C)CCCC[C@@H]1NC(=O)[C@@H]2C[C@H](C(=O)NCCCCCN)[C@H](c3ccc(O)cc3)N2C1=O`: the composite z-score worked out at 0.557 in assay [1]; 1.49 in assay [6]; 0.491 in assay [7]; 0.632 in assay [8]; 0.659 in assay [9]; 1.61 in [10]. The z-score in assay [2] was -0.496 (inactive); in [3] it was -0.771 (inactive); in assay [4], 0.143 (inactive); in [5] it was -0.441 (inactive).

With `C=CCOC(=O)[C@H]1[C@@H]2C(=O)O[C@@H](c3ccccc3)[C@@H](c3ccccc3)N2[C@@H](c2ccc(OCCOC(=O)[C@@H]3C[C@@H]4C(=O)N5CCC[C@H]5C(=O)N4[C@@H]3c3cccc(OCCO)c3)cc2)[C@]12C(=O)Nc1ccc(I)cc12`, the composite z-score was 0.535 in assay [1]; 0.763 in assay [6]; 0.944 in assay [7]; 0.821 in [8]; 0.573 in assay [9]; 2.18 in [10]. Besides, the z-score is -0.402 (inactive) in [2], -0.615 (inactive) in assay [3], 0.423 (inactive) in [4] and -0.633 (inactive) in assay [5].

With `N#Cc1ccc(C(O)C2C=CC3C(=O)N(c4ccccc4)C(=O)C3N2Nc2ccccc2F)cc1` (stereo not given), the composite z-score was 0.286 in [1]; 0.0289 in assay [6]; -0.0986 in assay [7]; -0.291 in [8]; -0.301 in assay [9]; -0.234 in assay [10]. Moreover, the z-score in assay [2] was -2.92 (inactive); in assay [3], -0.826 (inactive); in assay [4] it was -0.107 (inactive); in assay [5], -0.852 (inactive).

In the case of `[N-]=[N+]=NCc1ccccc1C[C@@]1(C(=O)NCC(O)CO)N=C(c2ccc(OCCCO)cc2)O[C@@H]1c1ccccc1` (stereo not given in full), the composite z-score was 0.423 in assay [1]; -0.0302 in [6]; 0.0377 in assay [7]; 0.237 in assay [8]; 1.14 in assay [9]; -0.982 in assay [10]. For the same compound, the z-score in [2] was -4.03 (inactive); in [3], 0.141 (inactive); in assay [4], 1.8 (inactive); in assay [5], 0.617 (inactive).

In the case of `CC(=O)NCCCC[C@@H]1NC(=O)[C@H]2C[C@@H](C(=O)O)[C@@H](c3ccc(O)cc3)N2C1=O`, the composite z-score in assay [1] is 0.176; in assay [6] it was 0.481; in assay [7], 0.0589; in [8], 0.928; in [9], 1.69; in assay [10], 2.02. Moreover, the z-score is -0.798 (inactive) in [2], -0.0331 (inactive) in assay [3], 5.71 (inactive) in assay [4] and 7.82 (inactive) in assay [5].
